# Reference: publication PMC7862700, “An all-to-all approach to the identification of sequence-specific readers for epigenetic DNA modifications on cytosine”
# Assays:
# Assay in all cases: DAPPL (digital affinity profiling via proximity ligation, sequencing); 10 mM Tris-HCl pH 7.5, 50 mM NaCl, 1 mM DTT, 4% glycerol, room temperature, 30 min; GST-TFs on glutathione beads, 16-mer random dsDNA library, 0.1% formaldehyde crosslink after washing; high values mean tight binding
# Details in all cases: protein: recombinant; tags: N-terminal GST; dsDNA, one strand shown
# FLI1 = biological target: T1, FLI1 (Homo sapiens, UniProt Q01543 1-452)
# T1 sequence: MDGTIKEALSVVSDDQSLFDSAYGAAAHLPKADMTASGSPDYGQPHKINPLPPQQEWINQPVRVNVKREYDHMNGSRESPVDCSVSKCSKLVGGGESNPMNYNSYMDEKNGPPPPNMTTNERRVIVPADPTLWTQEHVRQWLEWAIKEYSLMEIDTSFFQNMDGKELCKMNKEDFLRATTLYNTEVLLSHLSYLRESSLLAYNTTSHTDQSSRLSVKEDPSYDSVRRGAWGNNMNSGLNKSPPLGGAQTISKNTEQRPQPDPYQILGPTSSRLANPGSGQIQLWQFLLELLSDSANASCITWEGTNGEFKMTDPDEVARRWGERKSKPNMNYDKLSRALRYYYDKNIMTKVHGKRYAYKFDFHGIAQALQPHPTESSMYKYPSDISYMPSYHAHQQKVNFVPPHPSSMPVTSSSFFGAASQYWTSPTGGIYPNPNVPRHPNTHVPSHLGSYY
# How it was run: (§1)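 Pools of DNA-barcoded human transcription factors, expressed in yeast as GST fusions on glutathione beads and combined with a tag-only sample, were incubated with 200 nmole of a 16-mer random double-stranded DNA library. Incubation took 30 min at room temperature in Tris/NaCl/DTT/glycerol buffer and was followed by washing, 0.1% formaldehyde crosslinking, proximity ligation (BsaI/T4 ligase, 1 h, 37 °C), PCR amplification and sequencing on an Illumina NextSeq500. Binding signal is the ratio of a hexamer's read frequency for a factor to its frequency for the tag-only sample.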
# ELK1 = biological target: T2, ELK1 (Homo sapiens, UniProt P19419 1-428)
# T2 sequence: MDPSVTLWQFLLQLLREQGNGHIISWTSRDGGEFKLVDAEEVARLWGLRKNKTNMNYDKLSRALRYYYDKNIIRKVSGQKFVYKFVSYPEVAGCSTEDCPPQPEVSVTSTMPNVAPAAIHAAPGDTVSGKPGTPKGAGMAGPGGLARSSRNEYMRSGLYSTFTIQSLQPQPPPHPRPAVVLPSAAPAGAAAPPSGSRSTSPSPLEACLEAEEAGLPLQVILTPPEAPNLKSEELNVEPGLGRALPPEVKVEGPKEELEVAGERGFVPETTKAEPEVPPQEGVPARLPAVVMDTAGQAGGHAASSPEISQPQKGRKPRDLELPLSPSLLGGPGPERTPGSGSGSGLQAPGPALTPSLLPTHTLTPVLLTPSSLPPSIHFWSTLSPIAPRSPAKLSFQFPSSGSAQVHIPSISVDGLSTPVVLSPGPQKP
# How it was run: as §1
# GABPA = biological target: T3, GABPA (Homo sapiens, UniProt Q06546 1-454)
# T3 sequence: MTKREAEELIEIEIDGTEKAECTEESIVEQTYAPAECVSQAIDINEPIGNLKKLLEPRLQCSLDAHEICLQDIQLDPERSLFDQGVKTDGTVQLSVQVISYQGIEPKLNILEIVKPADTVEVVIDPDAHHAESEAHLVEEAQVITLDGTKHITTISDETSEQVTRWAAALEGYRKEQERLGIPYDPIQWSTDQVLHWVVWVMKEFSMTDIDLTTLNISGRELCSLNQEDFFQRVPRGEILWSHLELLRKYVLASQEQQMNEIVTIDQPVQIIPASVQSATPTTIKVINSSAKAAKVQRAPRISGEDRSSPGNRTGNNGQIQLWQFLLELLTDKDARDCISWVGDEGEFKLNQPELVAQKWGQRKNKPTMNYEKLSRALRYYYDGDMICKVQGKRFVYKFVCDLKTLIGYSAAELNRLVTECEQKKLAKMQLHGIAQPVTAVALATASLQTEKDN
# How it was run: as §1
# ERG = biological target: T4, ERG (Homo sapiens, UniProt P11308 1-479)
# T4 sequence: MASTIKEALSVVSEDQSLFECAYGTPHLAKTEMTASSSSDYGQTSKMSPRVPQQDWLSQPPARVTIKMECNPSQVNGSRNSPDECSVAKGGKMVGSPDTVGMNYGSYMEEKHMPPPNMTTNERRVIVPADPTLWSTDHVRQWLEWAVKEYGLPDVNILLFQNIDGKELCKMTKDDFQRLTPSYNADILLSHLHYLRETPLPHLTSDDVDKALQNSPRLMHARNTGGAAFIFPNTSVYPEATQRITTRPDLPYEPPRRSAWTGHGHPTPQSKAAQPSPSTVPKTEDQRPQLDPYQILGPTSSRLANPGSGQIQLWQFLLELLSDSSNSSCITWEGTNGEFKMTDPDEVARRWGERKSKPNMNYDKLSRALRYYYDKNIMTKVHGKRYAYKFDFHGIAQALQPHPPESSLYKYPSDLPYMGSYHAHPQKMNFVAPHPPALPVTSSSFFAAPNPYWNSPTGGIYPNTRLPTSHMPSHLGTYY
# How it was run: as §1
# ELF1 = ELF1 (Homo sapiens, UniProt P32519 1-619)
# Sequence of ELF1 (P32519 whole entry): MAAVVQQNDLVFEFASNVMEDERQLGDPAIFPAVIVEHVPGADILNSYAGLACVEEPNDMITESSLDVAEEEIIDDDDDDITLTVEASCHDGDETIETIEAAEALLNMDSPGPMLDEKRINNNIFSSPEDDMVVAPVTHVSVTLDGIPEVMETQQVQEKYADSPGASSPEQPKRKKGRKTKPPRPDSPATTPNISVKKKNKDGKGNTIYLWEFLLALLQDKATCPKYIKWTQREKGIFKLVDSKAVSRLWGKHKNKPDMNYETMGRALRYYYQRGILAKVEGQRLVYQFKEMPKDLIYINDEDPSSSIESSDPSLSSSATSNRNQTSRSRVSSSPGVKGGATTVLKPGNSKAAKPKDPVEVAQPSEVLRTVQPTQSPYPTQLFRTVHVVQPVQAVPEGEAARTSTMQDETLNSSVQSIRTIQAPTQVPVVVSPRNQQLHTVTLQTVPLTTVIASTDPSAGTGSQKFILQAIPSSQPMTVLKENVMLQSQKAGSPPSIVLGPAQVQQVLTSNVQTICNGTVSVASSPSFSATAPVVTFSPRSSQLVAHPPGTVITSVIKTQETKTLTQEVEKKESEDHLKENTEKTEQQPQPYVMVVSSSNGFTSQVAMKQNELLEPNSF
# How it was run: as §1
# EHF = biological target: T5, EHF (Homo sapiens, UniProt Q9NZC4 1-300)
# T5 sequence: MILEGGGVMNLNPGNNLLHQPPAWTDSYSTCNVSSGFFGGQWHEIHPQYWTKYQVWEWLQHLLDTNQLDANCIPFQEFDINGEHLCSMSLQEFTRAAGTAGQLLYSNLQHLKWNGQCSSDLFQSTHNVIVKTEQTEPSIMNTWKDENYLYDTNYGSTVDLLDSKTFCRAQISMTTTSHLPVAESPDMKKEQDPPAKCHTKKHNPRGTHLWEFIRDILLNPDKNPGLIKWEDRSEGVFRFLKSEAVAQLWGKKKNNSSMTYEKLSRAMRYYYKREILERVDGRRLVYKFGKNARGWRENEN
# How it was run: as §1
# SPI1 = SPI1 (Homo sapiens, UniProt P17947 1-270)
# How it was run: as §1
# SPIB = SPIB (Homo sapiens, UniProt Q01892 1-262)
# Sequence of SPIB (Q01892 whole entry): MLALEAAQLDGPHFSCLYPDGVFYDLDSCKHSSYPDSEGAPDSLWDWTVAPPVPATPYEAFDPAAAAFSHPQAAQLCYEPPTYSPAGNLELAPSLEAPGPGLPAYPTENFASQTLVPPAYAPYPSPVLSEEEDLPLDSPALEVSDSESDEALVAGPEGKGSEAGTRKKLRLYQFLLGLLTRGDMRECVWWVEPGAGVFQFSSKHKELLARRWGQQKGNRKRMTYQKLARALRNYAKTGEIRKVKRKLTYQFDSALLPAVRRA
# How it was run: as §1
# ELK3 = biological target: T6, ELK3 (Homo sapiens, UniProt P41970 1-407)
# T6 sequence: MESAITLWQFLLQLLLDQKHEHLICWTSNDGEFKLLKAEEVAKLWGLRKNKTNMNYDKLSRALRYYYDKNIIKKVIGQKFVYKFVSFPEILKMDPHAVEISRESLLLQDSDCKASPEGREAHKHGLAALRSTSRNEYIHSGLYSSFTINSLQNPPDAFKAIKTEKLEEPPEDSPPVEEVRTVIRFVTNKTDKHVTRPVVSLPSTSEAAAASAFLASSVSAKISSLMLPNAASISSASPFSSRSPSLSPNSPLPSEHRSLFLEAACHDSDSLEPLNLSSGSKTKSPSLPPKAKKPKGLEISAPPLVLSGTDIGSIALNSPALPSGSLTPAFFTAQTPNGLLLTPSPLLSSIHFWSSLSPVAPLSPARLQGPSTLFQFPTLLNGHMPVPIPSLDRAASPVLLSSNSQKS
# How it was run: as §1
sequence,measurement,setting,value
CTCTGA,binding signal,FLI1,"1.18 fold enrichment (6-mer frequency, TF over GST control)"
same,binding signal,ELK1,"1.32 fold enrichment (6-mer frequency, TF over GST control)"
same,binding signal,GABPA,"1.22 fold enrichment (6-mer frequency, TF over GST control)"
same,binding signal,ERG,"1.21 fold enrichment (6-mer frequency, TF over GST control)"
same,binding signal,ELF1,"1.25 fold enrichment (6-mer frequency, TF over GST control)"
same,binding signal,EHF,"1.3 fold enrichment (6-mer frequency, TF over GST control)"
same,binding signal,SPI1,"1.17 fold enrichment (6-mer frequency, TF over GST control)"
same,binding signal,SPIB,"1.31 fold enrichment (6-mer frequency, TF over GST control)"
same,binding signal,ELK3,"1.12 fold enrichment (6-mer frequency, TF over GST control)"
